Numbering of substitutions follows the chain as printed.
What was measured:
Assay in all cases: PBM; 200 nM protein, PBS
Settings in all cases: dsDNA, one strand shown
SIX6 [1] = molecular target: T1, SIX6 (Homo sapiens, UniProt O95475 114-200, L167I)
T1 sequence: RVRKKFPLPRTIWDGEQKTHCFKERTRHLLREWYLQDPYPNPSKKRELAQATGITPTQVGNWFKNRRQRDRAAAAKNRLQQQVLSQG

SIX6 [2] = molecular target: T2, SIX6 (Homo sapiens, UniProt O95475 114-200, L143V)
T2 sequence: T1 sequence with L30V, I54L

SIX6 [3] = molecular target: T3, SIX6 (Homo sapiens, UniProt O95475 114-200, H141N)
T3 sequence: T1 sequence with H28N, I54L

SIX6 [4] = molecular target: T4, SIX6 (Homo sapiens, UniProt O95475 114-200, T165P)
T4 sequence: T1 sequence with T52P, I54L

SIX6 [5] = molecular target: T5, SIX6 (Homo sapiens, UniProt O95475 114-200, L167M)
T5 sequence: T1 sequence with I54M

SIX6 [6] = molecular target: T6, SIX6 (Homo sapiens, UniProt O95475 114-200, L143M)
T6 sequence: T1 sequence with L30M, I54L

SIX6 [7] = molecular target: T7, SIX6 (Homo sapiens, UniProt O95475 114-200, L143I)
T7 sequence: T1 sequence with L30I, I54L

SIX6 [8] = molecular target: T8, SIX6 (Homo sapiens, UniProt O95475 114-200, T165G)
T8 sequence: T1 sequence with T52G, I54L

SIX6 [9] = molecular target: T9, SIX6 (Homo sapiens, UniProt O95475 114-200, T139Q)
T9 sequence: T1 sequence with T26Q, I54L

SIX6 [10] = molecular target: T10, SIX6 (Homo sapiens, UniProt O95475 114-200, T165A)
T10 sequence: T1 sequence with T52A, I54L

SIX6 [11] = molecular target: T11, SIX6 (Homo sapiens, UniProt O95475 114-200, L167V)
T11 sequence: T1 sequence with I54V

SIX6 [12] = molecular target: T12, SIX6 (Homo sapiens, UniProt O95475 114-200)
T12 sequence: T1 sequence with I54L

SIX6 [13] = molecular target: T13, SIX6 (Homo sapiens, UniProt O95475 114-200, T165I)
T13 sequence: T1 sequence with T52I, I54L

HOXB9 [14] = molecular target: HOXB9 (Homo sapiens, UniProt P17482 171-250)
Sequence of HOXB9 (Homo sapiens, UniProt P17482 171-250) (P17482 171-250): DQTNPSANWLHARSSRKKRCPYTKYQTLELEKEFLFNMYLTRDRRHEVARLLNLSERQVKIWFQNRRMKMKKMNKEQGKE

HOXB9 [15] = molecular target: HOXB9 (Homo sapiens, UniProt P17482 171-250, R186Q)
Sequence of HOXB9 (Homo sapiens, UniProt P17482 171-250, R186Q) (P17482 171-250 R186Q): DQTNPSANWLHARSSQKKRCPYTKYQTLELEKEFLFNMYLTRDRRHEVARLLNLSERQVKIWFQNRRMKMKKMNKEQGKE

HOXA2 [16] = molecular target: HOXA2 (Homo sapiens, UniProt O43364 129-215, R185T)
Sequence of HOXA2 (Homo sapiens, UniProt O43364 129-215, R185T) (O43364 129-215 R185T): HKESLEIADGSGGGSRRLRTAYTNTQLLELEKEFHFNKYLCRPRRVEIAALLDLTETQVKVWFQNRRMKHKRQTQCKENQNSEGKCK

HOXA2 [17] = molecular target: HOXA2 (Homo sapiens, UniProt O43364 129-215, R185K)
Sequence of HOXA2 (Homo sapiens, UniProt O43364 129-215, R185K) (O43364 129-215 R185K): as the sequence (O43364 129-215 R185T) above, with T57K counted along it

HOXA2 [18] = molecular target: HOXA2 (Homo sapiens, UniProt O43364 129-215, Y150S)
Sequence of HOXA2 (Homo sapiens, UniProt O43364 129-215, Y150S) (O43364 129-215 Y150S): as the sequence (O43364 129-215 R185T) above, with Y22S, T57R counted along it

HOXA2 [19] = molecular target: HOXA2 (Homo sapiens, UniProt O43364 129-215)
Sequence of HOXA2 (Homo sapiens, UniProt O43364 129-215) (O43364 129-215): as the sequence (O43364 129-215 R185T) above, with T57R counted along it

Sequence	binding signal (SIX6 [1])	binding signal (SIX6 [2])	binding signal (SIX6 [3])	binding signal (SIX6 [4])	binding signal (SIX6 [5])	binding signal (SIX6 [6])	binding signal (SIX6 [7])	binding signal (SIX6 [8])	binding signal (SIX6 [9])	binding signal (SIX6 [10])	binding signal (SIX6 [11])	binding signal (SIX6 [12])	binding signal (SIX6 [13])	binding signal (HOXB9 [14])	binding signal (HOXB9 [15])	binding signal (HOXA2 [16])	binding signal (HOXA2 [17])	binding signal (HOXA2 [18])	binding signal (HOXA2 [19])
GCACGCCC	8.91 upbm affinity estimate (log intensity, higher = more binding, comparable within an allelic series)	8.8 upbm affinity estimate (log intensity, higher = more binding, comparable within an allelic series)	8.92 upbm affinity estimate (log intensity, higher = more binding, comparable within an allelic series)	8.82 upbm affinity estimate (log intensity, higher = more binding, comparable within an allelic series)	8.88 upbm affinity estimate (log intensity, higher = more binding, comparable within an allelic series)	8.84 upbm affinity estimate (log intensity, higher = more binding, comparable within an allelic series)	8.88 upbm affinity estimate (log intensity, higher = more binding, comparable within an allelic series)	8.97 upbm affinity estimate (log intensity, higher = more binding, comparable within an allelic series)	8.92 upbm affinity estimate (log intensity, higher = more binding, comparable within an allelic series)	8.91 upbm affinity estimate (log intensity, higher = more binding, comparable within an allelic series)	8.87 upbm affinity estimate (log intensity, higher = more binding, comparable within an allelic series)	8.94 upbm affinity estimate (log intensity, higher = more binding, comparable within an allelic series)	8.8 upbm affinity estimate (log intensity, higher = more binding, comparable within an allelic series)	–	–	–	–	–	–
AGTGATAT	11.3 upbm affinity estimate (log intensity, higher = more binding, comparable within an allelic series)	10.3 upbm affinity estimate (log intensity, higher = more binding, comparable within an allelic series)	11.3 upbm affinity estimate (log intensity, higher = more binding, comparable within an allelic series)	9.9 upbm affinity estimate (log intensity, higher = more binding, comparable within an allelic series)	10.8 upbm affinity estimate (log intensity, higher = more binding, comparable within an allelic series)	11 upbm affinity estimate (log intensity, higher = more binding, comparable within an allelic series)	10.3 upbm affinity estimate (log intensity, higher = more binding, comparable within an allelic series)	11.2 upbm affinity estimate (log intensity, higher = more binding, comparable within an allelic series)	11.1 upbm affinity estimate (log intensity, higher = more binding, comparable within an allelic series)	11.2 upbm affinity estimate (log intensity, higher = more binding, comparable within an allelic series)	11 upbm affinity estimate (log intensity, higher = more binding, comparable within an allelic series)	11 upbm affinity estimate (log intensity, higher = more binding, comparable within an allelic series)	11.1 upbm affinity estimate (log intensity, higher = more binding, comparable within an allelic series)	9.87 upbm affinity estimate (log intensity, higher = more binding, comparable within an allelic series)	9.76 upbm affinity estimate (log intensity, higher = more binding, comparable within an allelic series)	–	–	–	–
CGGCCTGC	8.86 upbm affinity estimate (log intensity, higher = more binding, comparable within an allelic series)	8.66 upbm affinity estimate (log intensity, higher = more binding, comparable within an allelic series)	8.83 upbm affinity estimate (log intensity, higher = more binding, comparable within an allelic series)	8.82 upbm affinity estimate (log intensity, higher = more binding, comparable within an allelic series)	8.8 upbm affinity estimate (log intensity, higher = more binding, comparable within an allelic series)	8.73 upbm affinity estimate (log intensity, higher = more binding, comparable within an allelic series)	8.72 upbm affinity estimate (log intensity, higher = more binding, comparable within an allelic series)	8.88 upbm affinity estimate (log intensity, higher = more binding, comparable within an allelic series)	8.8 upbm affinity estimate (log intensity, higher = more binding, comparable within an allelic series)	8.82 upbm affinity estimate (log intensity, higher = more binding, comparable within an allelic series)	8.8 upbm affinity estimate (log intensity, higher = more binding, comparable within an allelic series)	8.79 upbm affinity estimate (log intensity, higher = more binding, comparable within an allelic series)	8.82 upbm affinity estimate (log intensity, higher = more binding, comparable within an allelic series)	–	–	–	–	–	–
CGGGAAGC	9.04 upbm affinity estimate (log intensity, higher = more binding, comparable within an allelic series)	8.99 upbm affinity estimate (log intensity, higher = more binding, comparable within an allelic series)	9 upbm affinity estimate (log intensity, higher = more binding, comparable within an allelic series)	9.05 upbm affinity estimate (log intensity, higher = more binding, comparable within an allelic series)	9.01 upbm affinity estimate (log intensity, higher = more binding, comparable within an allelic series)	8.96 upbm affinity estimate (log intensity, higher = more binding, comparable within an allelic series)	9.03 upbm affinity estimate (log intensity, higher = more binding, comparable within an allelic series)	9.03 upbm affinity estimate (log intensity, higher = more binding, comparable within an allelic series)	9.07 upbm affinity estimate (log intensity, higher = more binding, comparable within an allelic series)	9.03 upbm affinity estimate (log intensity, higher = more binding, comparable within an allelic series)	9.01 upbm affinity estimate (log intensity, higher = more binding, comparable within an allelic series)	8.93 upbm affinity estimate (log intensity, higher = more binding, comparable within an allelic series)	8.99 upbm affinity estimate (log intensity, higher = more binding, comparable within an allelic series)	–	–	–	–	–	–
CTCGGGCC	9.05 upbm affinity estimate (log intensity, higher = more binding, comparable within an allelic series)	8.95 upbm affinity estimate (log intensity, higher = more binding, comparable within an allelic series)	9.05 upbm affinity estimate (log intensity, higher = more binding, comparable within an allelic series)	9.01 upbm affinity estimate (log intensity, higher = more binding, comparable within an allelic series)	8.95 upbm affinity estimate (log intensity, higher = more binding, comparable within an allelic series)	9.01 upbm affinity estimate (log intensity, higher = more binding, comparable within an allelic series)	9.02 upbm affinity estimate (log intensity, higher = more binding, comparable within an allelic series)	9.14 upbm affinity estimate (log intensity, higher = more binding, comparable within an allelic series)	9.13 upbm affinity estimate (log intensity, higher = more binding, comparable within an allelic series)	9.09 upbm affinity estimate (log intensity, higher = more binding, comparable within an allelic series)	9.03 upbm affinity estimate (log intensity, higher = more binding, comparable within an allelic series)	9.02 upbm affinity estimate (log intensity, higher = more binding, comparable within an allelic series)	9.02 upbm affinity estimate (log intensity, higher = more binding, comparable within an allelic series)	–	–	–	–	–	–
AGCGCCCG	9.03 upbm affinity estimate (log intensity, higher = more binding, comparable within an allelic series)	8.99 upbm affinity estimate (log intensity, higher = more binding, comparable within an allelic series)	9.03 upbm affinity estimate (log intensity, higher = more binding, comparable within an allelic series)	9.05 upbm affinity estimate (log intensity, higher = more binding, comparable within an allelic series)	9.04 upbm affinity estimate (log intensity, higher = more binding, comparable within an allelic series)	9.02 upbm affinity estimate (log intensity, higher = more binding, comparable within an allelic series)	8.98 upbm affinity estimate (log intensity, higher = more binding, comparable within an allelic series)	8.98 upbm affinity estimate (log intensity, higher = more binding, comparable within an allelic series)	8.94 upbm affinity estimate (log intensity, higher = more binding, comparable within an allelic series)	8.98 upbm affinity estimate (log intensity, higher = more binding, comparable within an allelic series)	8.97 upbm affinity estimate (log intensity, higher = more binding, comparable within an allelic series)	8.99 upbm affinity estimate (log intensity, higher = more binding, comparable within an allelic series)	9 upbm affinity estimate (log intensity, higher = more binding, comparable within an allelic series)	–	–	–	–	–	–
CGCTCCGC	8.79 upbm affinity estimate (log intensity, higher = more binding, comparable within an allelic series)	8.89 upbm affinity estimate (log intensity, higher = more binding, comparable within an allelic series)	8.83 upbm affinity estimate (log intensity, higher = more binding, comparable within an allelic series)	8.94 upbm affinity estimate (log intensity, higher = more binding, comparable within an allelic series)	8.9 upbm affinity estimate (log intensity, higher = more binding, comparable within an allelic series)	8.87 upbm affinity estimate (log intensity, higher = more binding, comparable within an allelic series)	8.84 upbm affinity estimate (log intensity, higher = more binding, comparable within an allelic series)	8.81 upbm affinity estimate (log intensity, higher = more binding, comparable within an allelic series)	8.84 upbm affinity estimate (log intensity, higher = more binding, comparable within an allelic series)	8.85 upbm affinity estimate (log intensity, higher = more binding, comparable within an allelic series)	8.79 upbm affinity estimate (log intensity, higher = more binding, comparable within an allelic series)	8.81 upbm affinity estimate (log intensity, higher = more binding, comparable within an allelic series)	8.82 upbm affinity estimate (log intensity, higher = more binding, comparable within an allelic series)	–	–	–	–	–	–
GTCCGGAC	9.13 upbm affinity estimate (log intensity, higher = more binding, comparable within an allelic series)	8.97 upbm affinity estimate (log intensity, higher = more binding, comparable within an allelic series)	8.97 upbm affinity estimate (log intensity, higher = more binding, comparable within an allelic series)	9.02 upbm affinity estimate (log intensity, higher = more binding, comparable within an allelic series)	9.09 upbm affinity estimate (log intensity, higher = more binding, comparable within an allelic series)	9.15 upbm affinity estimate (log intensity, higher = more binding, comparable within an allelic series)	9.08 upbm affinity estimate (log intensity, higher = more binding, comparable within an allelic series)	9.27 upbm affinity estimate (log intensity, higher = more binding, comparable within an allelic series)	9.2 upbm affinity estimate (log intensity, higher = more binding, comparable within an allelic series)	9.14 upbm affinity estimate (log intensity, higher = more binding, comparable within an allelic series)	9.17 upbm affinity estimate (log intensity, higher = more binding, comparable within an allelic series)	9.13 upbm affinity estimate (log intensity, higher = more binding, comparable within an allelic series)	9.13 upbm affinity estimate (log intensity, higher = more binding, comparable within an allelic series)	–	–	7.42 upbm affinity estimate (log intensity, higher = more binding, comparable within an allelic series)	10.6 upbm affinity estimate (log intensity, higher = more binding, comparable within an allelic series)	10.6 upbm affinity estimate (log intensity, higher = more binding, comparable within an allelic series)	7.3 upbm affinity estimate (log intensity, higher = more binding, comparable within an allelic series)
CCACCCGC	9.19 upbm affinity estimate (log intensity, higher = more binding, comparable within an allelic series)	9.01 upbm affinity estimate (log intensity, higher = more binding, comparable within an allelic series)	9.2 upbm affinity estimate (log intensity, higher = more binding, comparable within an allelic series)	9.04 upbm affinity estimate (log intensity, higher = more binding, comparable within an allelic series)	9.21 upbm affinity estimate (log intensity, higher = more binding, comparable within an allelic series)	9.22 upbm affinity estimate (log intensity, higher = more binding, comparable within an allelic series)	9.08 upbm affinity estimate (log intensity, higher = more binding, comparable within an allelic series)	9.26 upbm affinity estimate (log intensity, higher = more binding, comparable within an allelic series)	9.36 upbm affinity estimate (log intensity, higher = more binding, comparable within an allelic series)	9.23 upbm affinity estimate (log intensity, higher = more binding, comparable within an allelic series)	9.16 upbm affinity estimate (log intensity, higher = more binding, comparable within an allelic series)	9.18 upbm affinity estimate (log intensity, higher = more binding, comparable within an allelic series)	9.15 upbm affinity estimate (log intensity, higher = more binding, comparable within an allelic series)	–	–	–	–	–	–
CGTCGCGC	9.07 upbm affinity estimate (log intensity, higher = more binding, comparable within an allelic series)	9.04 upbm affinity estimate (log intensity, higher = more binding, comparable within an allelic series)	9.11 upbm affinity estimate (log intensity, higher = more binding, comparable within an allelic series)	9.07 upbm affinity estimate (log intensity, higher = more binding, comparable within an allelic series)	9 upbm affinity estimate (log intensity, higher = more binding, comparable within an allelic series)	9.11 upbm affinity estimate (log intensity, higher = more binding, comparable within an allelic series)	9.05 upbm affinity estimate (log intensity, higher = more binding, comparable within an allelic series)	9.08 upbm affinity estimate (log intensity, higher = more binding, comparable within an allelic series)	9.27 upbm affinity estimate (log intensity, higher = more binding, comparable within an allelic series)	9.17 upbm affinity estimate (log intensity, higher = more binding, comparable within an allelic series)	8.92 upbm affinity estimate (log intensity, higher = more binding, comparable within an allelic series)	9.06 upbm affinity estimate (log intensity, higher = more binding, comparable within an allelic series)	8.97 upbm affinity estimate (log intensity, higher = more binding, comparable within an allelic series)	–	–	7.22 upbm affinity estimate (log intensity, higher = more binding, comparable within an allelic series)	10.4 upbm affinity estimate (log intensity, higher = more binding, comparable within an allelic series)	10.5 upbm affinity estimate (log intensity, higher = more binding, comparable within an allelic series)	7.41 upbm affinity estimate (log intensity, higher = more binding, comparable within an allelic series)
